Source: the antibiotic and cytotoxicity screens of Wong et al. (2023)
The whole screen tested about 39,000 compounds, of which about 1,500 (3.8%) were called active. The full list was thinned out, with actives kept by preference.

What follows are compounds tested on HSkMC (human skeletal muscle cells) (assay: cytotoxicity call (relative viability < 0.9)). Conditions: 10 µM.
`CCS(=O)(=O)Nc1ccc2c(c1)C(=O)N(C)C[C@@H](OC)[C@@H](C)CN(Cc1nccs1)[C@@H](C)CO2` was tested, and the cytotoxicity call was “inactive”.
In the case of `C[C@H]1[C@@H](O)[C@@H](C)\C=C/C=C\C=C/C=C\C=C/C=C\C=C/[C@@H](O[C@H]2O[C@H](C)[C@@H](O)[C@H](N)[C@@H]2O)C[C@H]2O[C@](O)(C[C@@H](O)C[C@@H](O)[C@@H](O)CC[C@@H](O)C[C@@H](O)CC(=O)O[C@H]1C)C[C@@H](O)[C@@H]2C(=O)O`, the cytotoxicity call is reported as “inactive”.
`C[C@H](CO)N1C[C@H](C)[C@H](CN(C)C(=O)c2ccncc2)OCCCC[C@H](C)Oc2ccc(NS(=O)(=O)c3cn(C)cn3)cc2C1=O` was tested, and the cytotoxicity call was “inactive”.
For `COc1ccc(CCN2C(=O)[C@@]3(c4ccc([N+](=O)[O-])cc4)CC(=O)N(CC45CC6CC(CC(C6)C4)C5)[C@@H]3c3ccc(CO)cc32)cc1`, the cytotoxicity call was “inactive”.
In the case of `C[C@@H]1CCCCO[C@H](CN(C)C(=O)Nc2ccccc2)[C@@H](C)CN([C@H](C)CO)C(=O)c2cc(NC(=O)c3ccncc3)ccc2O1`, the cytotoxicity call is reported as “inactive”.
With `C[C@@H]1CN([C@H](C)CO)C(=O)c2cc(NC(=O)Nc3ccc(C(F)(F)F)cc3)ccc2O[C@@H](C)CCCCO[C@@H]1CN(C)Cc1ccncc1` the cytotoxicity call was “active”.
`C[C@@H]1CN([C@@H](C)CO)C(=O)Cc2cc(NC(=O)Cn3cnnn3)ccc2O[C@@H]1CN(C)Cc1ccc(C(F)(F)F)cc1` was tested, and the cytotoxicity call was “inactive”.
`CN1C(=O)c2cc(NC(=O)c3cnccn3)ccc2OC[C@@H]2O[C@H](CC(=O)N[C@H]3CCN(Cc4ccccc4)C3)CC[C@@H]21` was tested, and the cytotoxicity call was “inactive”.
With `C[C@H](CO)N1C[C@H](C)[C@@H](CN(C)C(=O)Nc2ccc3c(c2)OCO3)Oc2ccc(NS(C)(=O)=O)cc2CC1=O` the cytotoxicity call was “inactive”.
With `C[C@@H]1CN([C@H](C)CO)C(=O)c2cc(NC(=O)Nc3ccc(F)cc3)ccc2O[C@H]1CN(C)C(=O)Nc1cccc2ccccc12` the cytotoxicity call was “inactive”.
For `C[C@H](CO)N1C[C@H](C)[C@@H](CN(C)Cc2ccc(-c3ccccc3)cc2)Oc2ccc(NS(=O)(=O)c3cccs3)cc2CC1=O`, the cytotoxicity call was “inactive”.
With `C=CC(=O)Nc1cccc(C)c1Nc1ncc2cc(-c3c(Cl)c(OC)cc(OC)c3Cl)ccc2n1` the cytotoxicity call was “inactive”.
With `C[C@@H]1CN([C@@H](C)CO)C(=O)c2cc(NC(=O)Nc3cccc4ccccc34)ccc2O[C@@H](C)CCCCO[C@@H]1CN(C)Cc1ccccc1` the cytotoxicity call was “active”.
`C[C@@H]1CN([C@@H](C)CO)C(=O)c2cc(NS(=O)(=O)c3cn(C)cn3)ccc2O[C@@H](C)CCCCO[C@@H]1CN(C)C(=O)Nc1cccc2ccccc12` was tested, and the cytotoxicity call was “active”.
In the case of `COc1ccc(S(=O)(=O)N(C)C[C@H]2OCCCC[C@H](C)Oc3ccc(NC(=O)C4CCCCC4)cc3C(=O)N([C@H](C)CO)C[C@H]2C)cc1`, the cytotoxicity call is reported as “inactive”.
`C[C@@H]1CN([C@H](C)CO)C(=O)c2cc(C#CC3(O)CCCC3)cnc2O[C@@H]1CN(C)C(=O)Cc1ccncc1` was tested, and the cytotoxicity call was “inactive”.
With `C[C@@H]1CCCCO[C@@H](CN(C)Cc2ccc(C(F)(F)F)cc2)[C@H](C)CN([C@H](C)CO)C(=O)c2cc(NS(=O)(=O)c3ccc(Cl)cc3)ccc2O1` the cytotoxicity call was “active”.
In the case of `C[C@@H]1CN([C@@H](C)CO)C(=O)c2cc(NS(=O)(=O)c3ccc(F)cc3)ccc2O[C@@H](C)CCCCO[C@@H]1CN(C)Cc1ccc(C(=O)O)cc1`, the cytotoxicity call is reported as “inactive”.
For `COc1ccc(S(=O)(=O)Nc2ccc3c(c2)CC(=O)N([C@@H](C)CO)C[C@H](C)[C@@H](CN(C)Cc2ccc(Cl)c(Cl)c2)O3)cc1`, the cytotoxicity call was “inactive”.
In the case of `Cc1noc(C)c1S(=O)(=O)Nc1ccc2c(c1)C(=O)N([C@@H](C)CO)C[C@@H](C)[C@@H](CN(C)S(=O)(=O)c1cn(C)cn1)O2`, the cytotoxicity call is reported as “inactive”.
With `O=C(O)CNC(=O)C(=O)O` the cytotoxicity call was “active”.
For `C[C@@H]1CN([C@@H](C)CO)C(=O)c2c(c3ccccc3n2C)-c2ccccc2CO[C@@H]1CN(C)Cc1ccc(C(=O)O)cc1`, the cytotoxicity call was “inactive”.
For `COc1cccc(C#Cc2ccc3c(c2)O[C@@H](CN(C)S(=O)(=O)c2ccccc2F)[C@H](C)CN([C@@H](C)CO)S3(=O)=O)c1`, the cytotoxicity call was “inactive”.
With `COc1ccc2ccccc2c1-c1c(OC)ccc2ccccc12` the cytotoxicity call was “inactive”.
In the case of `C[C@H]1CN([C@@H](C)CO)C(=O)Cc2cc(NC(=O)Cn3cnnn3)ccc2O[C@H]1CN(C)Cc1ccncc1`, the cytotoxicity call is reported as “inactive”.
For `COc1cccc(Nc2ncnn3ccc(CN4CC[C@@H](N)[C@H](O)C4)c23)c1`, the cytotoxicity call was “inactive”.
For `C[C@@H]1CN([C@@H](C)CO)C(=O)c2cc(NC(=O)Nc3ccc(C(F)(F)F)cc3)ccc2O[C@H]1CN(C)Cc1ccc(-c2ccccc2)cc1`, the cytotoxicity call was “active”.
With `C[C@@H]1CN([C@H](C)CO)C(=O)c2cccc(NC(=O)c3ccc(-c4nccs4)cc3)c2O[C@H]1CN(C)C(=O)Nc1ccccc1` the cytotoxicity call was “inactive”.
For `C[C@H]1CN([C@@H](C)CO)C(=O)c2cccc(NC(=O)NC3CCCCC3)c2O[C@@H]1CN(C)C(=O)Nc1ccc(C(F)(F)F)cc1`, the cytotoxicity call was “inactive”.
For `C[C@@H]1CN([C@H](C)CO)C(=O)c2cc(NC(=O)CCCCCC(=O)Nc3ccccc3N)ccc2O[C@@H]1CN(C)C(=O)Nc1ccccc1`, the cytotoxicity call was “inactive”.
For `C[C@@H]1CCCCO[C@H](CN(C)Cc2ccccc2)[C@H](C)CN([C@H](C)CO)C(=O)c2cc(NC(=O)CCC(F)(F)F)ccc2O1`, the cytotoxicity call was “inactive”.
With `C[C@@H]1CN([C@@H](C)CO)S(=O)(=O)c2ccc(C#Cc3ccccc3)cc2O[C@@H]1CN(C)C(=O)CN(C)C` the cytotoxicity call was “inactive”.
In the case of `C[C@@H]1CN([C@H](C)CO)C(=O)Cc2cc(NS(C)(=O)=O)ccc2O[C@H]1CN(C)S(=O)(=O)c1ccc(F)cc1`, the cytotoxicity call is reported as “inactive”.
`C[C@@H]1CN([C@H](C)CO)C(=O)Cc2cc(NC(=O)NC3CCCCC3)ccc2O[C@@H]1CN(C)Cc1ccc(Cl)c(Cl)c1` was tested, and the cytotoxicity call was “active”.
`C[C@@H]1CN([C@@H](C)CO)C(=O)c2cc(NS(=O)(=O)c3cn(C)cn3)ccc2O[C@@H]1CN(C)C(=O)Nc1ccc(F)cc1` was tested, and the cytotoxicity call was “inactive”.
`CC(C)[C@@H](N)c1ncnn1C` was tested, and the cytotoxicity call was “inactive”.
With `C[C@H]1CN([C@@H](C)CO)C(=O)Cc2cc(NC(=O)Cc3cn(C)c4ccccc34)ccc2O[C@@H]1CN(C)Cc1ccc(C(F)(F)F)cc1` the cytotoxicity call was “active”.
For `C[C@H](CO)N1C[C@H](C)[C@H](CN(C)Cc2ccncc2)OCCCC[C@H](C)Oc2ccc(NC(=O)NC3CCCCC3)cc2C1=O`, the cytotoxicity call was “inactive”.
`C[C@@H](NC(=O)C[C@H]1CC[C@@H](NC(=O)CN2CCOCC2)[C@@H](CO)O1)c1ccccc1` was tested, and the cytotoxicity call was “inactive”.
With `c1ccc(CCNc2ccnc3cc4ccccc4cc23)cc1` the cytotoxicity call was “active”.
With `C[C@@H]1CN([C@@H](C)CO)C(=O)Cc2cc(NC(=O)Nc3ccccc3)ccc2O[C@@H]1CN(C)Cc1ccc(C(F)(F)F)cc1` the cytotoxicity call was “active”.
With `C[C@@H]1CN([C@@H](C)CO)C(=O)c2cc(NS(=O)(=O)c3cccs3)ccc2O[C@@H](C)CCCCO[C@@H]1CN(C)C(=O)Nc1ccccc1` the cytotoxicity call was “inactive”.
For `CN(C)CC(=O)N[C@H]1CC[C@H](CCNC(=O)C2CC2)O[C@H]1CO`, the cytotoxicity call was “inactive”.
In the case of `CC(C)NC(=O)N(C)C[C@@H]1Oc2ccc(NS(=O)(=O)c3ccc(Cl)cc3)cc2CC(=O)N([C@H](C)CO)C[C@@H]1C`, the cytotoxicity call is reported as “inactive”.
In the case of `C[C@@H]1CN([C@H](C)CO)S(=O)(=O)c2ccc(-c3cncnc3)cc2O[C@H]1CN(C)C(=O)c1cccc(F)c1`, the cytotoxicity call is reported as “inactive”.
In the case of `C[C@H](CO)N1C[C@H](C)[C@@H](CN(C)Cc2ccc(Cl)c(Cl)c2)Oc2c(NC(=O)Nc3ccc(F)cc3)cccc2C1=O`, the cytotoxicity call is reported as “active”.
In the case of `C[C@@H]1CN([C@@H](C)CO)C(=O)c2cccc(NC(=O)Nc3cccc4ccccc34)c2O[C@@H]1CN(C)Cc1ccc(Cl)c(Cl)c1`, the cytotoxicity call is reported as “inactive”.
`C[C@H]1CN([C@@H](C)CO)C(=O)Cc2cc(NC(=O)Nc3ccccc3)ccc2O[C@@H]1CN(C)Cc1ccc(Cl)c(Cl)c1` was tested, and the cytotoxicity call was “active”.
`C[C@@H]1CN([C@H](C)CO)C(=O)c2cc(NC(=O)Nc3ccc(F)cc3)ccc2O[C@@H](C)CCCCO[C@H]1CN(C)Cc1ccc(C(F)(F)F)cc1` was tested, and the cytotoxicity call was “active”.
For `O=C(OCC1OC(OC(=O)c2cc(O)c(O)c(OC(=O)c3cc(O)c(O)c(O)c3)c2)C(OC(=O)c2cc(O)c(O)c(OC(=O)c3cc(O)c(O)c(O)c3)c2)C(OC(=O)c2cc(O)c(O)c(OC(=O)c3cc(O)c(O)c(O)c3)c2)C1OC(=O)c1cc(O)c(O)c(OC(=O)c2cc(O)c(O)c(O)c2)c1)c1cc(O)c(O)c(OC(=O)c2cc(O)c(O)c(O)c2)c1` (configuration not stated), the cytotoxicity call was “inactive”.
`CC(C)NC(=O)N(C)C[C@H]1Oc2ccc(NC(=O)NC3CCCCC3)cc2CC(=O)N([C@@H](C)CO)C[C@H]1C` was tested, and the cytotoxicity call was “inactive”.
For `C[C@@H]1CN([C@H](C)CO)C(=O)Cc2cc(NS(=O)(=O)c3cccs3)ccc2O[C@H]1CN(C)Cc1ccc(-c2ccccc2)cc1`, the cytotoxicity call was “inactive”.
With `C[C@@H]1CN([C@H](C)CO)C(=O)c2cccc(NS(=O)(=O)c3ccc(F)cc3)c2O[C@@H]1CN(C)C(=O)Nc1cccc2ccccc12` the cytotoxicity call was “inactive”.
With `COc1ccc(CN(C)C[C@@H]2OCCCC[C@H](C)Oc3ccc(NC(=O)NC(C)C)cc3C(=O)N([C@H](C)CO)C[C@H]2C)cc1` the cytotoxicity call was “inactive”.
With `Cc1ccc(S(=O)(=O)Nc2ccc3c(c2)C(=O)N([C@@H](C)CO)C[C@@H](C)[C@H](CN(C)Cc2ccc(C(F)(F)F)cc2)OCCCC[C@H](C)O3)cc1` the cytotoxicity call was “inactive”.
With `C[C@@H]1CN([C@@H](C)CO)C(=O)Cc2cc(NC(=O)Nc3ccc(C(F)(F)F)cc3)ccc2O[C@@H]1CN(C)C(=O)Nc1ccccc1` the cytotoxicity call was “active”.
In the case of `Cc1noc(C)c1S(=O)(=O)N(C)C[C@@H]1OCCCC[C@@H](C)Oc2ccc(NC(=O)Nc3ccccc3)cc2C(=O)N([C@H](C)CO)C[C@H]1C`, the cytotoxicity call is reported as “inactive”.
For `O=C1OCc2cc(-n3cnnn3)ccc21`, the cytotoxicity call was “inactive”.
With `Cc1cc(-c2cccs2)cc(C)n1` the cytotoxicity call was “inactive”.
`COc1ccc(S(=O)(=O)N(C)C[C@H]2OCCCC[C@@H](C)Oc3ccc(NC(=O)Nc4ccc(C(F)(F)F)cc4)cc3C(=O)N([C@@H](C)CO)C[C@H]2C)cc1` was tested, and the cytotoxicity call was “active”.
In the case of `C[C@H](CO)N1C[C@H](C)[C@H](CN(C)C(=O)Nc2ccc(C(F)(F)F)cc2)OCCCC[C@H](C)Oc2ccc(NC(=O)NC3CCCCC3)cc2C1=O`, the cytotoxicity call is reported as “inactive”.
For `C[C@@H]1CN([C@H](C)CO)C(=O)c2cc(NC(=O)Nc3ccc(C(F)(F)F)cc3)ccc2O[C@H]1CN(C)S(=O)(=O)c1ccc(F)cc1`, the cytotoxicity call was “active”.
